Outcome and AC50 data for six compounds are collected here from PubChem BioAssay (EPA / NIEHS).

Structures are written as SMILES. Where “and” joins values, the source holds several entries; their conditions need not be identical. Identical values can stand only once. Inconclusive results are not listed. Some compounds were tested as several samples or in several runs, with calls that do not always agree. Calls of active or inactive are those of the source. How the source made its calls: active means hit-call score of the fitted dose curve at least 0.9, where 1 is the maximum; inconclusive means response in the unintended direction; inactive means score below 0.9.

The target in assay [1] is zebrafish Thyroid Hormone Receptor beta (TRb), thrb (gene 30607) (UniProt Q9PVE4). In words: ATG_zfTRb_XSP1: Attagene TRANS-FACTORIAL Multi-Species (XSP1) HepG2 Assay for zebrafish Thyroid Hormone Receptor beta (TRb) (AID 2283809). The method, boiled down: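 HepG2 cells transiently transfected with multiplexed GAL4-UAS reporter units expressing chimeric zebrafish TRb–Gal4. Dosed 24 h with 3 nM 6-alpha-fluorotestosterone present; reporter mRNA measured by RT-PCR, HpaI digestion and capillary electrophoresis; gain of signal versus DMSO.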
Sequence of zebrafish Thyroid Hormone Receptor beta (TRb), thrb (gene 30607) (Q9PVE4 whole entry, looked up, the tested form may be a part): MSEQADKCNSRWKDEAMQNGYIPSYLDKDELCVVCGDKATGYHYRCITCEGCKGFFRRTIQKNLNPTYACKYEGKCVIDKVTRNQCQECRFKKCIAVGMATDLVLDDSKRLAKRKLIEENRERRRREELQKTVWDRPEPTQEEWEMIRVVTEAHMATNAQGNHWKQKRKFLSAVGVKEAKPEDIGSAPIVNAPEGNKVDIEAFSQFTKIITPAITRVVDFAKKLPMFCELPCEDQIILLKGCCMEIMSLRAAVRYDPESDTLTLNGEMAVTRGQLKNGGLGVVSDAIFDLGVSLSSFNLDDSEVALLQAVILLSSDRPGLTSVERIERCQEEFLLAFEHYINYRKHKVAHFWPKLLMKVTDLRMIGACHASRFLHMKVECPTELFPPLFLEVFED

The nature of assay [2]: ATG_M_06_XSP2: Attagene TRANS-FACTORIAL Multi-Species (XSP2) HepG2 Assay for M06 Transcription Factor (Internal Marker) (AID 2283811).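 Further: hits are increases in signal above the DMSO baseline.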 The procedure, abridged: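 HepG2, multiplexed reporter transfection; 24 h dosing; AR stimulated with 3 nM 6-alpha-fluorotestosterone + 1.5 nM norgestrel; RNA → RT-PCR → 6-FAM primer extension → HpaI → CE. Positive direction vs DMSO.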
Assay [3] concerns turtle Estrogen Receptor (ERa), gene 101933533. The assay is described as follows: ATG_trERa_XSP2: Attagene TRANS-FACTORIAL Multi-Species (XSP2) HepG2 Assay for turtle Estrogen Receptor (ERa) (AID 2283812).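 Further: human HepG2 liver cells transiently expressing turtle ERa-Gal4 chimeric receptor; actives raise reporter signal above DMSO so AC50 reflects agonist activity.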 The method, boiled down:
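HepG2 cells transiently transfected with GAL4-UAS reporter units expressing turtle ERa-Gal4 chimera. Reporter mRNA measured after 24 h dosing by RT-PCR, fluorescent labelling and capillary electrophoresis; gain of signal fitted versus DMSO.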

Assay [4] deals with GAL4 Transcription Factor (Internal Marker), GAL4 (gene 855828) (UniProt P04386). The assay is described as follows: ATG_GAL4_XSP2: Attagene TRANS-FACTORIAL Multi-Species (XSP2) HepG2 Assay for GAL4 Transcription Factor (Internal Marker) (AID 2283814).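 Further: GAL4 reporter mRNA background control in MRTU transfected cells not a receptor target.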 The method, boiled down:
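HepG2 cells transiently transfected with GAL4-UAS reporter units, stimulated with 3 nM 6-alpha-fluorotestosterone plus 1.5 nM norgestrel, dosed 24 h. Reporter mRNA by RT-PCR/capillary electrophoresis; gain-of-signal fit versus DMSO, background control.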

The target of assay [5] is chicken Estrogen Receptor (ERa), ESR1 (gene 396099) (UniProt P06212). In words: ATG_chERa_XSP2: Attagene TRANS-FACTORIAL Multi-Species (XSP2) HepG2 Assay for chicken Estrogen Receptor (ERa) (AID 2283817).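 Further: actives raise reporter signal above DMSO so AC50 reflects ER activation.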 The method, boiled down: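 Transient MRTU transfection of HepG2 → 24 h chemical dosing → TriZol RNA, oligo(dT) RT → PCR, 6-FAM primer extension, HpaI digest → CE quantitation of chicken ERa-Gal4-driven reporter mRNA. Positive direction vs DMSO.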
Sequence of chicken Estrogen Receptor (ERa), ESR1 (gene 396099) (P06212 whole entry, looked up, the tested form may be a part): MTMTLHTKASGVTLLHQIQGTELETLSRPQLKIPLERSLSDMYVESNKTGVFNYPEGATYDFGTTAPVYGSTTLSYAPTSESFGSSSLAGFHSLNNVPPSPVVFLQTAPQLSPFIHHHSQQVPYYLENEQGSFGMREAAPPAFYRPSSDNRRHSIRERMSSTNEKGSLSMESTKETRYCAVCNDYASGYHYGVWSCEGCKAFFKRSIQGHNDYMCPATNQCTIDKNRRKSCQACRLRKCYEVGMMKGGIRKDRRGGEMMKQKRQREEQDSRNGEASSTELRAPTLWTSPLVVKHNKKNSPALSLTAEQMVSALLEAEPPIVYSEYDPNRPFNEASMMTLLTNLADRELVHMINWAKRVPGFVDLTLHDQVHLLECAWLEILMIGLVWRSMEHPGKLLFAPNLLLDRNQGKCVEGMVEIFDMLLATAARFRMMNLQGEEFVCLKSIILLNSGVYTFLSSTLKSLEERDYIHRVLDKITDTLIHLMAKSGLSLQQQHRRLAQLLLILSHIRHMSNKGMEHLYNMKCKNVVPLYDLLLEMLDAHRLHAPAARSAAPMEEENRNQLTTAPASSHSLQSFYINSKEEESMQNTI

Assay [6] concerns zebrafish Estrogen Receptor (ER2a), gene 317734. The assay is described as follows: ATG_zfER2a_XSP2: Attagene TRANS-FACTORIAL Multi-Species (XSP2) HepG2 Assay for zebrafish Estrogen Receptor (ER2a) (AID 2283818).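 Further: hits raise reporter mRNA so AC50 reflects activation of zebrafish ER2a.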 The method, boiled down: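 HepG2 cells transiently transfected with GAL4-UAS reporter units and chimeric zebrafish ER2a-Gal4, exposed 24 h; medium contains 3 nM 6-alpha-fluorotestosterone and 1.5 nM norgestrel. Reporter mRNA quantified by RT-PCR, HpaI digestion, capillary electrophoresis; gain versus DMSO.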

Assay [7] relates to frog Estrogen Receptor (ER), gene 398734. The assay is described as follows: ATG_frER1_XSP2: Attagene TRANS-FACTORIAL Multi-Species (XSP2) HepG2 Assay for frog Estrogen Receptor (ER) (AID 2283821).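 Further: hits raise reporter mRNA above DMSO baseline so potency means agonist or activator.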 The procedure, abridged: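 Steps: transfect HepG2 with multiple reporter transcription units; treat with chemical for 24 h; isolate RNA, reverse-transcribe, PCR-amplify, label with 6-FAM, digest with HpaI; resolve fragments by capillary electrophoresis. Signal is scored against DMSO.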

Assay [8] relates to zebrafish Estrogen Receptor (ER2b), gene 317733. The assay is described as follows: ATG_zfER2b_XSP2: Attagene TRANS-FACTORIAL Multi-Species (XSP2) HepG2 Assay for zebrafish Estrogen Receptor (ER2b) (AID 2283823).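 Further: fitted upward as reporter gain over DMSO so potency reflects activation.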 The procedure, abridged: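 In this multiplexed trans-activation format, HepG2 cells expressing exogenous NR-Gal4 fusions drive GAL4-UAS reporters. Exposure lasts 24 h, and reporter mRNA induction is read by RT-PCR with capillary electrophoresis detection.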

For assay [9], the target named is Estrogen receptor (Homo sapiens) (UniProt P03372). The assay is described as follows: ATG_hERa_XSP2: Attagene TRANS-FACTORIAL Multi-Species (XSP2) HepG2 Assay for human Estrogen Receptor (ERa) (AID 2283827). The method, boiled down: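 HepG2 cells transiently transfected with multiplexed GAL4-UAS reporters driven by chimeric receptor-Gal4 proteins, dosed 24 h with 3 nM 6-alpha-fluorotestosterone and 1.5 nM norgestrel present. Reporter mRNA by RT-PCR and capillary electrophoresis; gain-of-signal fit versus DMSO.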
Sequence of Estrogen receptor (Homo sapiens) (P03372 whole entry, looked up, the tested form may be a part): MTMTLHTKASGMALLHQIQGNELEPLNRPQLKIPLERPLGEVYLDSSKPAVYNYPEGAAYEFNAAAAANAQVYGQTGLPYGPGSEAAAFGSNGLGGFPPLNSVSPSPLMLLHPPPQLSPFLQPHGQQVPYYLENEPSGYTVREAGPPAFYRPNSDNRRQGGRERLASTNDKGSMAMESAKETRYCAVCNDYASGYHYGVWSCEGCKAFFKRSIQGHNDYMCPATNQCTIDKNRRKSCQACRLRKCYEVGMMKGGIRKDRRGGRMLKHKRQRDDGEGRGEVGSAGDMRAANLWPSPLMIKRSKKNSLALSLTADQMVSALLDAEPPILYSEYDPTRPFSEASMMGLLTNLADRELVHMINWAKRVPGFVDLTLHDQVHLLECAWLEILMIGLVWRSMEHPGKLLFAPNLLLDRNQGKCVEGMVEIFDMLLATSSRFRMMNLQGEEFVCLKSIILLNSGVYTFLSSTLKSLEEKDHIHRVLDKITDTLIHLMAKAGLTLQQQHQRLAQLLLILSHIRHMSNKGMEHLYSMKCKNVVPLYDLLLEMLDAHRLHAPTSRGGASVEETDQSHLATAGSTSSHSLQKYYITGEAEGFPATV

Assay [10] has as its system frog Estrogen Receptor (ER2), gene 100174814. The assay is described as follows: ATG_frER2_XSP2: Attagene TRANS-FACTORIAL Multi-Species (XSP2) HepG2 Assay for frog Estrogen Receptor (ER2) (AID 2283828). The method, boiled down:
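Multiplexed transactivation in HepG2: frog estrogen receptor fused to Gal4 drives a UAS reporter. Signal is reporter mRNA after 24 h treatment.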

Assay [11] addresses mouse Peroxisome Proliferator-activated Receptor gamma (PPARg), Pparg (gene 19016) (UniProt P37238). The assay is described as follows: ATG_mPPARg_XSP2: Attagene TRANS-FACTORIAL Multi-Species (XSP2) HepG2 Assay for mouse Peroxisome Proliferator-activated Receptor gamma (PPARg) (AID 2283830).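 Further: hits are gains in reporter mRNA above DMSO so AC50 marks activation.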 The method, boiled down:
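HepG2 cells transiently transfected with GAL4-UAS reporter units for chimeric NR-Gal4 proteins including mouse PPARg, exposed 24 h; medium contained 3 nM 6-alpha-fluorotestosterone and 1.5 nM norgestrel. Reporter mRNA quantified by RT-PCR, HpaI digestion and capillary electrophoresis, vs DMSO.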

Assay [12] addresses Estrogen receptor beta (Homo sapiens) (UniProt Q92731). In words: ATG_hERb_XSP2: Attagene TRANS-FACTORIAL Multi-Species (XSP2) HepG2 Assay for human Estrogen Receptor (ERb) (AID 2283813).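 Further: actives raise reporter mRNA above DMSO so AC50 reflects agonist induction.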 The method, boiled down: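 HepG2 cells transiently transfected with GAL4-UAS reporter units and chimeric human ERb-Gal4, 24 h exposure. Reporter mRNA quantified by RT-PCR with FAM labelling, HpaI digestion and capillary electrophoresis; gain of signal versus DMSO.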

Assay [13] addresses zebrafish Estrogen Receptor (ER1), esr1 (gene 259252) (UniProt P57717). The assay is described as follows: ATG_zfER1_XSP2: Attagene TRANS-FACTORIAL Multi-Species (XSP2) HepG2 Assay for zebrafish Estrogen Receptor (ER1) (AID 2283816). The method, boiled down: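 HepG2 cells transiently transfected with a GAL4-UAS reporter and a chimeric zebrafish ER1-Gal4 construct, dosed 24 h. Reporter mRNA quantified by RT-PCR, labelling, HpaI digestion and capillary electrophoresis, relative to DMSO.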

Assay [14] in a line: ATG_M_19_XSP2: Attagene TRANS-FACTORIAL Multi-Species (XSP2) HepG2 Assay for M32 Transcription Factor (Internal Marker) (AID 2283822). The procedure, abridged:
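Internal background marker in a multi-species nuclear receptor TRANS panel: transfected HepG2 cells exposed 24 h, with 3 nM 6-alpha-fluorotestosterone and 1.5 nM norgestrel present. Readout is RT-PCR of reporter transcripts resolved by capillary electrophoresis, gain-of-signal versus DMSO.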

Assay [15] has as its target Peroxisome proliferator-activated receptor gamma (Homo sapiens) (UniProt P37231). The assay is described as follows: ATG_hPPARg_XSP2: Attagene TRANS-FACTORIAL Multi-Species (XSP2) HepG2 Assay for human Peroxisome Proliferator-activated Receptor gamma (PPARg) (AID 2283829).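 Further: actives raise reporter mRNA above DMSO so AC50 reflects PPARg activation.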 The procedure, abridged:
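Multiplexed transactivation in transfected HepG2 liver cells. Gal4-chimeric receptor activity reported as induced reporter transcript after 24 h.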

For assay [16], the target named is zebrafish Thyroid Hormone Receptor alpha (TRa), thraa (gene 30670) (UniProt Q98867). The assay is described as follows: ATG_zfTRa_XSP2: Attagene TRANS-FACTORIAL Multi-Species (XSP1) HepG2 Assay for zebrafish Thyroid Hormone Receptor alpha (TRa) (AID 2283832).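 Further: actives raise zebrafish TRa-Gal4 reporter transcript above DMSO baseline.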 The method, boiled down: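 Transient transfection of human HepG2 with GAL4-UAS reporter units, then 24 h chemical treatment. RNA isolated, reverse-transcribed, PCR-amplified, FAM-labelled, HpaI-digested and run on capillary electrophoresis. Gain-of-signal relative to DMSO.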
Sequence of zebrafish Thyroid Hormone Receptor alpha (TRa), thraa (gene 30670) (Q98867 whole entry, looked up, the tested form may be a part): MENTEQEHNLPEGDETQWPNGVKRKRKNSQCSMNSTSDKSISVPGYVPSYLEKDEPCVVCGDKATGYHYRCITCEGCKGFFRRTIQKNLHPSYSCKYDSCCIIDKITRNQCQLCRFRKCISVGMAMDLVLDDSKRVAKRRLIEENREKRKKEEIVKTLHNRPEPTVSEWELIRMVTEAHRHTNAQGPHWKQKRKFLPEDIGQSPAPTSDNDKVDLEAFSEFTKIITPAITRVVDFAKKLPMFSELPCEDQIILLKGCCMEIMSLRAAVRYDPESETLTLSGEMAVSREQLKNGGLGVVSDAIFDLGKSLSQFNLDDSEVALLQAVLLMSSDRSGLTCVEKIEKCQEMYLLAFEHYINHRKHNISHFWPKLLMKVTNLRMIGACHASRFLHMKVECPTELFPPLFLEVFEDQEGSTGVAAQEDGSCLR

Assay [17] concerns chicken Androgen Receptor (AR), gene 422165. The assay is described as follows: ATG_chAR_XSP2: Attagene TRANS-FACTORIAL Multi-Species (XSP2) HepG2 Assay for chicken Androgen Receptor (AR) (AID 2283819).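 Further: hits raise reporter mRNA above DMSO so potency is for activation.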 The procedure, abridged: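 HepG2 cells transiently transfected with chicken AR–GAL4 chimeric reporter constructs, stimulated with 3 nM 6-alpha-fluorotestosterone plus 1.5 nM norgestrel, dosed 24 h. Reporter mRNA quantified by RT-PCR and capillary electrophoresis; gain of signal fitted versus DMSO.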

Sequence of Estrogen receptor beta (Homo sapiens) (Q92731 whole entry, looked up, the tested form may be a part): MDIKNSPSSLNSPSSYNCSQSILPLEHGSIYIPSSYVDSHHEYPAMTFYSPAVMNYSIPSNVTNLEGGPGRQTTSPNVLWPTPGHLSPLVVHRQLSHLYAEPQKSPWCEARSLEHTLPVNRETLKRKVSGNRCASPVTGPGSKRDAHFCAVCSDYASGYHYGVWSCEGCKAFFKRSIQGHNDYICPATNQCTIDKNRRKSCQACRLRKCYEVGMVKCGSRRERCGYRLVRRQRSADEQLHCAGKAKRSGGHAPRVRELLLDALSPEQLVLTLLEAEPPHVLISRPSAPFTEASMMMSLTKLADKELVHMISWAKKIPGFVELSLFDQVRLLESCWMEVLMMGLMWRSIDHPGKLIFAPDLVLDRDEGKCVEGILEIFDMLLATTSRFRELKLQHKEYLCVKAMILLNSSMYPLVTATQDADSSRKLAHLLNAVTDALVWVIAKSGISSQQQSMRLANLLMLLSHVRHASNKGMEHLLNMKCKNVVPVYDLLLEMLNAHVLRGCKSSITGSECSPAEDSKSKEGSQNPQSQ
Sequence of mouse Peroxisome Proliferator-activated Receptor gamma (PPARg), Pparg (gene 19016) (P37238 whole entry, looked up, the tested form may be a part): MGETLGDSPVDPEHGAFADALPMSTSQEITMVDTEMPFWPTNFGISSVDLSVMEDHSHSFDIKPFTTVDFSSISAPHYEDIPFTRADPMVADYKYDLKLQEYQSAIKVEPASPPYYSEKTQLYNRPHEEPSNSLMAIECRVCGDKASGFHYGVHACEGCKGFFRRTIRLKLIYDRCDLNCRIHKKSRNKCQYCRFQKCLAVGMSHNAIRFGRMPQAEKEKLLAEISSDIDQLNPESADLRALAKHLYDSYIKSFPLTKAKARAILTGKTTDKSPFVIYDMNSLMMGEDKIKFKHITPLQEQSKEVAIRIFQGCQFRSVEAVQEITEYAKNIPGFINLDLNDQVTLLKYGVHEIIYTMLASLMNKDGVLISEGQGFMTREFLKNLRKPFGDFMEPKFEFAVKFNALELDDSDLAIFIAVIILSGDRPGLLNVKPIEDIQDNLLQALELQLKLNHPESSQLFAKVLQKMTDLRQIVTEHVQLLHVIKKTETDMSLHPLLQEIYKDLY
Sequence of Peroxisome proliferator-activated receptor gamma (Homo sapiens) (P37231 whole entry, looked up, the tested form may be a part): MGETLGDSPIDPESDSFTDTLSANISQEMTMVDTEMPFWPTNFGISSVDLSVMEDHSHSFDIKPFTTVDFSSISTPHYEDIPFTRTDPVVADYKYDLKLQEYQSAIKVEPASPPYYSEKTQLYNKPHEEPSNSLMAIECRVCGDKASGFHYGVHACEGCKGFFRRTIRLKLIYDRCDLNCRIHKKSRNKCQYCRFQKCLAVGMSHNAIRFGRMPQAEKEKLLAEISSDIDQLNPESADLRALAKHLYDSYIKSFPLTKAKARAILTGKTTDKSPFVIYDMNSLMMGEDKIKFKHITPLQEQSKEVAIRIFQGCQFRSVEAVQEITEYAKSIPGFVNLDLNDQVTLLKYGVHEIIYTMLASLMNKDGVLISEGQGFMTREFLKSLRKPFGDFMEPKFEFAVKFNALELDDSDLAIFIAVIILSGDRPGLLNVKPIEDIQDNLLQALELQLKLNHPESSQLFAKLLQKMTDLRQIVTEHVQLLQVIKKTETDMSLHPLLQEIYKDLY
Sequence of zebrafish Estrogen Receptor (ER1), esr1 (gene 259252) (P57717 whole entry, looked up, the tested form may be a part): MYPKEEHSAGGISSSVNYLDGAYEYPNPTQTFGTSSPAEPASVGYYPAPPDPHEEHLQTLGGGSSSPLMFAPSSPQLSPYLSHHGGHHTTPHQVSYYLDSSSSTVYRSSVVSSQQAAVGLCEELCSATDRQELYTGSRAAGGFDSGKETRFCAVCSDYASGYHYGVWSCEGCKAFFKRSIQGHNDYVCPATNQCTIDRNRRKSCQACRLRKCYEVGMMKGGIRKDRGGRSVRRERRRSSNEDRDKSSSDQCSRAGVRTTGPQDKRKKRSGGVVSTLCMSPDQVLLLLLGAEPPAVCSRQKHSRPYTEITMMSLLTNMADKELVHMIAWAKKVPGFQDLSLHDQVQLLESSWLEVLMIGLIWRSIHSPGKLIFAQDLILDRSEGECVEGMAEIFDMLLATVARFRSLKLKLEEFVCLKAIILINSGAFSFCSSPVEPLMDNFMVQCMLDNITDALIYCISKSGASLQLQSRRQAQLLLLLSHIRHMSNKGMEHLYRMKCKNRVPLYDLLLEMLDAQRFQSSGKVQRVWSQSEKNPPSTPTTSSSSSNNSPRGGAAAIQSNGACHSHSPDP
Sequence of GAL4 Transcription Factor (Internal Marker), GAL4 (gene 855828) (P04386 whole entry, looked up, the tested form may be a part): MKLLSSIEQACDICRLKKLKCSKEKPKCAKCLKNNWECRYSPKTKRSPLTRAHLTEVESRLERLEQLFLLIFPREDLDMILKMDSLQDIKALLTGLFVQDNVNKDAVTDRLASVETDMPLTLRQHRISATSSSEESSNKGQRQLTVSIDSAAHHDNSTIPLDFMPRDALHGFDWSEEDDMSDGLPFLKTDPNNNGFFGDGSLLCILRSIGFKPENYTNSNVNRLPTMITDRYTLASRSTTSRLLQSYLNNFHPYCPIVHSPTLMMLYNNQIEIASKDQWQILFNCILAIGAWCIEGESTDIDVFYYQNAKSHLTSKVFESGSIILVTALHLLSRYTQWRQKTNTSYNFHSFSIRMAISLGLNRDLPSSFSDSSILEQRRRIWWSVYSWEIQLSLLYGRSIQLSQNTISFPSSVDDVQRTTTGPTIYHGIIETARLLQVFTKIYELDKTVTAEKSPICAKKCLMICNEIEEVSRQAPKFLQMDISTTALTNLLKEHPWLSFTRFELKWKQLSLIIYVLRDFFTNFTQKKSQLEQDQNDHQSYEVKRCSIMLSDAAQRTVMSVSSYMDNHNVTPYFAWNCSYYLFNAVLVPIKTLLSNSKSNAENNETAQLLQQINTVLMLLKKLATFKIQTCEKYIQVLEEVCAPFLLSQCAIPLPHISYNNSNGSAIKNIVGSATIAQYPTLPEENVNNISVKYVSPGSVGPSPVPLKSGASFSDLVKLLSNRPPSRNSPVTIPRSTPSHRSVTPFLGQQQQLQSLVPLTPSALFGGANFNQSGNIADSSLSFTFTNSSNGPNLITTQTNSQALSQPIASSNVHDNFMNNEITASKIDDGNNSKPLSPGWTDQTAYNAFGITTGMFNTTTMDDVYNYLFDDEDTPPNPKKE

`CC(C)(C)NC(=O)[C@H]1CC[C@H]2[C@@H]3CC[C@H]4NC(=O)C=C[C@]4(C)[C@H]3CC[C@]12C`: the call in assay [1], in assay [2], in [3], in assay [4], in assay [5] and in assay [7] was inactive. In addition, in [11], the result was inactive. The AC50 in [6] is 142 µM (active); in assay [8] it was 67.5 µM (active); in assay [9], 33.5 µM (active); in assay [10], 100 µM (active).

Take `Oc1ccc(-c2ccccc2)c(Cl)c1`: the AC50 was 4.73 µM (active) and 2.56 µM (active) in [3]; 8.87 µM (active) and 8.92 µM (active) in assay [12]; 17.3 µM (active) and 20.1 µM (active) in assay [13]; 5.68 µM (active) and 2.43 µM (active) in assay [5]; 4.34 µM (active) and 9.01 µM (active) in [6]; 9.03 µM (active) and 7 µM (active) in assay [8]. The AC50 in [9] is 5.18 µM (active) and 4.36 µM (active); in [10], 5.62 µM (active) and 3.17 µM (active); in assay [15] it was 33.4 µM (active) and 28.7 µM (active); in assay [11] it was 33.4 µM (active). The compound was classed as inactive in assay [7], in assay [14] and in [16].

On to `COc1ccc(C(=O)c2ccccc2)c(O)c1`, for which the result in [2], in [12], in assay [4], in [5] and in assay [16] was inactive. Moreover, the AC50 was 4.74 µM (active) and 26.3 µM (active) in assay [3]; 26.8 µM (active) in [12]; 11 µM (active) and 16.7 µM (active) in assay [13]; 6.73 µM (active) in assay [5]; 9.9 µM (active) in assay [6]; 5.07 µM (active) and 26 µM (active) in [7]. In addition, the AC50 in assay [8] is 43.3 µM (active) and 14.3 µM (active); in assay [9] it was 6.54 µM (active) and 26.4 µM (active); in [10], 7.66 µM (active) and 2.39 µM (active); in assay [15] it was 74.1 µM (active) and 41.1 µM (active); in assay [11], 78.9 µM (active) and 63.2 µM (active).

On to `N#Cc1ccc(C2CCCc3cncn32)cc1` (stereo not given), for which the compound was called inactive in assay [2], in [3], in assay [13], in assay [6], in [17] and in assay [8]. The outcome in assay [9], in assay [10], in [15], in assay [11] and in [16] was inactive. Also, the AC50 is 50 µM (active) in assay [7] and 93.7 µM (active) in assay [8].

On to `C=C1C[C@H]2[C@@H]3C=C(C)C4=CC(=O)CC[C@]4(C)[C@H]3CC[C@]2(C)[C@@]1(OC(C)=O)C(C)=O`, for which the call in assay [4], in [13], in assay [6], in [7], in [14] and in assay [8] was inactive. Besides, the compound was classed as inactive in [15], in assay [11] and in assay [16].

Consider `O=C(O)/C=C/c1ccccc1`, for which the outcome in [3], in assay [5], in assay [6], in [8], in assay [9] and in [15] was inactive. Also, in assay [11], the compound was called inactive. For the same compound, the AC50 in assay [7] is 31.6 µM (active).

A word on the AC50: it is the midpoint of the concentration-response curve, whichever way the signal moves.
